Test results from PubChem BioAssay (EPA / NIEHS).
Inconclusive results are not listed. The source made the active and inactive calls. How the source made its calls: active means hit-call score of the fitted dose curve at least 0.9, where 1 is the maximum; inconclusive means response in the unintended direction; inactive means score below 0.9.

Assay: Tanguay_ZF_120hpf_PIG_legacy: (Legacy) Oregon State University Tanguay Lab 120 Hour Post-fertilization zebrafish Assay for Pigmentation Malformation (AID 2283650)
Procedure, shortened: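 Dechorionated Tropical 5D wild-type embryos, one per well from 6 hpf, statically exposed at 28C in the dark until 120 hpf, 0.64% DMSO final. Pigmentation scored present/absent by brightfield microscopy; dead embryos not scored; fitted versus DMSO.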
In the case of CC(C)C(=O)OCC(C)(C)C(OC(=O)C(C)C)C(C)C (configuration not stated), the outcome is reported as “inactive”. For O=NN(c1ccccc1)c1ccccc1, the outcome was “inactive”. With O=C(N[C@H]1CN2CCC1CC2)c1cc2ccoc2cn1 the outcome was “inactive”. With CO/C=C(/C(=O)OC)c1ccccc1COc1cccc(C(F)(F)F)n1 the AC50 was 19.7 µM (active). For CCC(C)c1cc([N+](=O)[O-])cc([N+](=O)[O-])c1O (configuration not stated), the outcome was “inactive”. For COS(=O)(=O)OC, the outcome was “inactive”. With Cc1cccc([N+](=O)[O-])c1 the outcome was “inactive”. For O=C(O)C(F)(F)C(F)(F)C(F)(F)C(F)(F)C(F)(F)C(F)(F)C(F)(F)C(F)(F)F, the outcome was “inactive”. With CC(C)(c1ccccc1)c1ccc(O)cc1 the outcome was “inactive”. In the case of Clc1ccc(Cl)cc1, the outcome is reported as “inactive”. For Oc1c(Cl)c(Cl)c(Cl)c(Cl)c1Cl, the outcome was “inactive”. For C[C@]12CCC(=O)C=C1CC[C@@H]1[C@@H]2CC[C@@]2(C)[C@H]1CC[C@]2(C)O, the outcome was “inactive”. For Clc1ccc(C(c2ccccc2Cl)C(Cl)(Cl)Cl)cc1 (configuration not stated), the outcome was “inactive”.

Assay: Tanguay_ZF_120hpf_CIRC_legacy: (Legacy) Oregon State University Tanguay Lab 120 Hour Post-fertilization zebrafish Assay for Circulatory Malformation (AID 2283651)
Procedure, shortened: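 Tropical 5D wild-type embryos, dechorionated with pronase at 4 hpf, were placed singly in wells at 6 hpf and exposed statically at 28C to 120 hpf (0.64% DMSO final). Circulatory malformation was scored present/absent by brightfield microscopy.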
In the case of Cc1cc(-c2ccc(N)c(C)c2)ccc1N, the outcome is reported as “inactive”. With ClC(Cl)=C(c1ccc(Cl)cc1)c1ccc(Cl)cc1 the outcome was “inactive”. For NS(=O)(=O)C(F)(F)C(F)(F)C(F)(F)C(F)(F)C(F)(F)C(F)(F)C(F)(F)C(F)(F)F, the outcome was “inactive”. For CC(c1ccc(O)cc1)(c1ccc(O)cc1)c1ccc(O)cc1, the outcome was “inactive”. In the case of CN(C)CCO, the outcome is reported as “inactive”. With c1cc2ccc3cccc4ccc(c1)c2c34 the outcome was “inactive”. For CCC(C)(c1ccc(O)cc1)c1ccc(O)cc1, the AC50 was 42.7 µM (active). For ClC1=C(Cl)[C@]2(Cl)[C@@H]3[C@@H](Cl)[C@H]4O[C@H]4[C@@H]3C1(Cl)C2(Cl)Cl, the outcome was “inactive”. For Oc1ccc(C(c2ccc(O)cc2)(C(F)(F)F)C(F)(F)F)cc1, the outcome was “inactive”. For C=CC(=O)NCNC(=O)C=C, the outcome was “inactive”. With Cc1ccc(O)c(C)c1 the outcome was “inactive”. In the case of CC(C)(O)C(=O)Nc1ccc([N+](=O)[O-])c(C(F)(F)F)c1, the outcome is reported as “inactive”. In the case of C[C@]12CCC(=O)C=C1CC[C@@H]1[C@@H]2CC[C@]2(C)C(=O)CC[C@@H]12, the outcome is reported as “inactive”. In the case of CC(C)C(=O)OCC(C)(C)C(OC(=O)C(C)C)C(C)C (configuration not stated), the outcome is reported as “inactive”. With O=NN(c1ccccc1)c1ccccc1 the outcome was “inactive”. For O=C(N[C@H]1CN2CCC1CC2)c1cc2ccoc2cn1, the outcome was “inactive”. With CO/C=C(/C(=O)OC)c1ccccc1COc1cccc(C(F)(F)F)n1 the AC50 was 9.76 µM (active). With CCC(C)c1cc([N+](=O)[O-])cc([N+](=O)[O-])c1O (configuration not stated) the outcome was “inactive”. With COS(=O)(=O)OC the outcome was “inactive”. In the case of Nc1ccc(-c2ccc(N)cc2)cc1, the outcome is reported as “inactive”. With O=C(O)C(F)(F)C(F)(F)C(F)(F)C(F)(F)C(F)(F)C(F)(F)C(F)(F)C(F)(F)F the outcome was “inactive”. With CCCCCCCCCC[N+](C)(C)CCCCCCCCCC the outcome was “inactive”. With CC(C)(c1ccccc1)c1ccc(O)cc1 the outcome was “inactive”. For ClC1=C(Cl)[C@]2(Cl)[C@@H]3[C@H]4C[C@H]([C@@H]5O[C@H]45)[C@@H]3[C@@]1(Cl)C2(Cl)Cl, the outcome was “inactive”. In the case of Clc1ccc(Cl)cc1, the outcome is reported as “inactive”. In the case of Oc1c(Cl)c(Cl)c(Cl)c(Cl)c1Cl, the outcome is reported as “inactive”. In the case of C[C@]12CCC(=O)C=C1CC[C@@H]1[C@@H]2CC[C@@]2(C)[C@H]1CC[C@]2(C)O, the outcome is reported as “inactive”. In the case of O=C(NC(=O)c1c(F)cccc1F)Nc1cc(Cl)c(OC(F)(F)C(F)F)c(Cl)c1, the outcome is reported as “inactive”. In the case of Clc1ccc(C(c2ccccc2Cl)C(Cl)(Cl)Cl)cc1 (configuration not stated), the outcome is reported as “inactive”.
